Compounds with a hit are over-represented: about 12% of the library has one in this group of screens.
L3MBTL1 block: qHTS Assay for the Inhibitors of L3MBTL1. Potency, µM (series often up to 57.1 µM), for the others: at the highest dose activity, negative = inhibition, most hits filed as inhibitors. AlphaScreen L3MBTL1–H3K9me1 peptide binding. 230,000 tested, 0.66% active. Lethal(3)malignant brain tumor-like protein 1 (Homo sapiens), Q9Y468. AID 485360, 2010; further: on the % scale 0 is the no-effect control and ±100 the full control effect; nearly all actives have a fitted effect of over 60% in size
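Displacement of a biotinylated histone H3(1-15) peptide monomethylated at Lys9 (75 nM) from L3MBTL1 (50 nM) was measured by AlphaScreen after a 30 min room-temperature compound incubation; cefsulodin titration served as intraplate control.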
Sfp PPTase inh: qHTS Assay for Inhibitors of Bacillus subtilis Sfp phosphopantetheinyl transferase (PPTase) | 4'-phosphopantetheinyl transferase ffp (Bacillus subtilis), Q9F4F7 | Biochemical Sfp PPTase activity, qHTS | Potency, µM, without a hit: largest response in the series, negative = inhibition, most hits filed as inhibitors | 310,000 tested, 3.5% active;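 further: the enzyme is Sfp with the accession as filed and its product quenches rhodamine fluorescence; 0% = enzyme reaction without inhibitor and -100% = no enzyme wells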
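After 15 min at room temperature with compound, 15 nM Sfp received 5 uM rhodamine-CoA plus 12.5 uM BHQ-2-ybbR (50 mM Hepes pH 7.6, 10 mM MgCl2). Rate came from the fluorescence difference over 30 min, ex 525/em 598 nm.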
HP1b chromo inh: HTS for Inhibitors of HP1-beta Chromodomain Interactions with Methylated Histone Tails. Chromobox protein homolog 1 (Homo sapiens), P83916. AlphaScreen HP1-beta / biotin-H3K9me3 peptide binding. Potency, µM (highest dose often 114 µM), for the others: top-dose activity change, negative = inhibition, most hits filed as inhibitors. 390,000 tested, 0.56% active; further: nearly all actives have a fitted effect of over 70% in size
Target sequence (P83916 whole entry, looked up): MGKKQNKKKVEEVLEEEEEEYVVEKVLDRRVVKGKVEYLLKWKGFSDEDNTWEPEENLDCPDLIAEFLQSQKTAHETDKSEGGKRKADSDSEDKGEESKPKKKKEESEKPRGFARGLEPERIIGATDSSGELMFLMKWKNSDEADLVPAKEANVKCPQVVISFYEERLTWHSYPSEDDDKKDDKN
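Compound inhibition of the preformed complex between 50 nM HP1-beta and 50 nM biotinylated H3K9me3 peptide was read by AlphaScreen. Buffer was PBS pH 7.4 with 0.01% Tween-20. Incubations ran 30 min at room temperature, with 10 ug/mL donor/acceptor beads.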
JMJD2A Tudor inh: qHTS Assay for Inhibitors of JMJD2A-Tudor Domain; 390,000 tested, 4.4% active; Potency, µM (doses to about 114 µM), without a hit: at the highest dose activity change, negative = inhibition, hits mostly inhibitors; AlphaScreen JMJD2A-Tudor / H3K4me3 peptide binding; Lysine-specific demethylase 4A (Homo sapiens), O75164; further: on the % scale 0 is the no-effect control and ±100 the full control effect; nearly all actives have a fitted effect of over 50% in size
G9a inh: qHTS Assay for Inhibitors of Histone Lysine Methyltransferase G9a. G9a H3K9 monomethylation, AlphaScreen, 2 h. Histone-lysine N-methyltransferase EHMT2 (Homo sapiens), Q96KQ7. Potency, µM (top dose mostly 102 µM), for inactives: top-dose activity, negative = inhibition, hits mostly inhibitors. 350,000 tested, 8.8% active; further: on the % scale 0 is the no-effect control and ±100 the full control effect; nearly all actives have a fitted effect of over 75% in size
Target sequence (Q96KQ7 913-1193 limits assumed): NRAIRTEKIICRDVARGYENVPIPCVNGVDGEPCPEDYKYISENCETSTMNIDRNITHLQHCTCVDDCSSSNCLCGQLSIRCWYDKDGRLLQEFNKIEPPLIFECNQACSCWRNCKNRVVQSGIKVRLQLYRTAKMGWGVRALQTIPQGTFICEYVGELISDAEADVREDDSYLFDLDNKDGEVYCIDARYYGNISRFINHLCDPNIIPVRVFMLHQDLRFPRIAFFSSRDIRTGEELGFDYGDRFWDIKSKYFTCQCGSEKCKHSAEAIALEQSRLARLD
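G9a (20 nM) preincubated 15 min RT with compounds, then 500 nM biotinylated H3K9 peptide and 20 uM SAM added; 2 h RT reaction. Monomethyl-H3K9 product detected by AlphaScreen with anti-H3K9me1 antibody, streptavidin donor and anti-rabbit IgG acceptor beads.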
BAZ2B block: qHTS Assay for Inhibitors of BAZ2B; AlphaScreen BAZ2B-H3K14Ac peptide displacement; Potency, µM (top dose mostly 114 µM), inactives show at the highest dose activity change, negative = inhibition, hits mostly inhibitors; 360,000 tested, 4.4% active; further: on the % scale 0 is the no-effect control and ±100 the full control effect; nearly all actives have a fitted effect of over 60% in size
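AlphaScreen displacement: compounds (up to 110uM) incubated 30 min at room temperature with a preformed 50 nM BAZ2B/50 nM biotinylated H3K14Ac peptide complex in PBS pH 7.4 with Tween-20. Donor and acceptor beads at 10 ug/mL final added, 20 min light-protected before reading.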
Starred values were filed as active, the others as inactive; ? = inconclusive; nt = no result given; [ ] = dose if it differs, or a comment. The call rests on the fitted dose curve; in most records, active means well fitted curve in the direction sought with a large enough effect; inconclusive means small, poorly fitted or top-dose-only effect, or another doubt; inactive means no such curve, though single readings can be large; an effect the other way counts as inactive or inconclusive. Potency means the concentration at half of the fitted maximal effect.

SMILES	L3MBTL1 block	Sfp PPTase inh	HP1b chromo inh	JMJD2A Tudor inh	G9a inh	BAZ2B block
Cc1ccc(C(=O)Nc2nc3ccccc3[nH]2)cc1	nt	16.0%	6.8%	-15.5%	-10.0%	3.2%
Cn1c2ccc(CC(=O)O)cc2c2cc(CC(=O)O)ccc21	-17.0%	-13.1%	27.1%	-12.5%	50.1µM*	?
CCOC(=O)N1CCN(c2ncnc3c2[nH]c2ccc(OC)cc23)CC1	-2.6%	3.0%	22.2%	-7.3%	14.6%[2.33 µM]	3.6%
CC(Oc1ccccc1Cl)C(=O)Nc1ccc(S(=O)(=O)Nc2nccs2)cc1 (stereo not drawn)	-3.5%	nt	-20.7%	?	56.2µM*	-8.6%
Cc1ccccc1-c1nsc(SCC(=O)NCc2ccc3c(c2)OCO3)n1	10.3%	-21.2%	-6.6%	-16.6%	35.5µM*	-2.8%
CCN1/C(=C/c2ccc3cc(C)ccc3[n+]2CC)Sc2cc(C)ccc21	-4.9%	?	-31.8%	?	22.4µM*	39.8µM*
COc1ccc2oc(-c3ccc(C)c(NC(=O)c4cccnc4)c3)nc2c1	nt	nt	16.6%	-2.2%	-2.1%[59 µM]	6.0%
O=C(Oc1cccc(C(=O)N2CCOCC2)c1)c1ccc(Br)cc1	3.5%	13.0%	16.6%	-14.1%	-9.9%[59 µM]	23.1%
O=C(N/N=C/c1cccnc1)c1cc2c(ccc3ccccc32)o1	7.5%	-6.0%	29.6%	-33.9%	-38.9%[12.7 µM]	-11.8%
O=C(NNc1ccccc1F)C1CCC1	2.9%	-3.5%	61.3%	-12.6%	50.1µM*	-5.3%
Cc1cccc(CSc2ncccc2C(=O)O)c1	8.7%	?	42.3%	50.1µM*	11.2µM*	-27.6%
CCOC(=O)c1cc(S(=O)(=O)Nc2ccc(OC)c(Cl)c2)[nH]n1	nt	nt	11.8%[57 µM]	-33.9%	8.91µM*	56.2µM*
CC1CCCCN1C(=O)CSc1nnc(-c2ccccc2Cl)o1 (stereo not drawn)	nt	nt	-9.9%	-3.8%	12.6µM*	3.1%
O=C1CCCc2cc(S(=O)(=O)N3CCCC(C(=O)Nc4ccc(F)c(Cl)c4)C3)ccc2N1 (stereo not drawn)	nt	nt	11.4%	-13.3%	-27.3%[59 µM]	2.6%[57.1 µM]
OC(COc1ccc2cc(Br)ccc2c1)CN1CCCC1 (stereo not drawn)	-2.8%	79.4µM*	25.0%	-22.5%	12.8%[12.7 µM]	-6.3%
CC(C)C(=O)N(Cc1cc(=O)[nH]c2ccccc12)c1ccccc1	14.8%	7.8%	14.9%	-13.7%	?	-14.4%
Cc1cc(F)ccc1Oc1cc(NN2CCCCC2)c([N+](=O)[O-])cc1[N+](=O)[O-]	-7.4%	1.3%	-14.7%	?	?	?
COc1ccccc1NC(=O)CN1CCN(CC(=O)Nc2ccc(OC)c(OC)c2)CC1	nt	0.4%	40.4%	-16.7%	?	-1.6%
COc1ccc(C(=S)N2CCOCC2)cc1OC(=O)c1ccc(C)cc1	nt	-1.4%	-20.5%	?	44.7µM*	?
O=C(Nc1nnc(C2CCCCC2)s1)C1CC(=O)N(c2ccc(F)cc2)C1 (stereo not drawn)	nt	-3.0%	27.7%	1.4%	18.5%[59 µM]	-1.9%
CC(=O)c1c(C)[nH]c(-c2ccccc2)c1C	-7.7%	1.9%	-25.6%	?	-9.0%[59 µM]	50.1µM*
COc1ccc(-c2onc(C)c2C)cc1S(=O)(=O)NCc1ccc(Br)cc1	nt	nt	12.0%	-13.3%	3.7%[59 µM]	-15.9%
CCOc1ccc(Nc2cc(C)c3ccccc3n2)cc1	nt	-0.8%	5.7%	?	?	-31.4%
Cc1cccc(N2CCN(C(=O)c3ccc4c(c3)c(C)c(C)n4C)CC2C)c1 (stereo not drawn)	nt	-17.0%	39.8µM*	28.2µM*	44.7µM*	22.4µM*

Screening data deposited in PubChem by National Center for Advancing Translational Sciences (NCATS).
